The values that follow come from PubChem BioAssay (NCATS).

The target in assay [1] is Cytochrome P450 3A4 (Homo sapiens) (UniProt P08684). As to the kind of experiment: qHTS Assay for Inhibitors and Substrates of Cytochrome P450 3A4 (AID 884). Note: nearly all actives have a fitted effect of over 50% in size. Note: potency is the fitted concentration of half-maximal effect. The gist of the method: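 Luminescent readout of luciferin produced by CYP3A4 (20 nM) dealkylation of Luciferin-PPXE, 25 uM (its KM). NADPH-driven reaction ran 60 min at RT after 10 min compound preincubation; data scaled to 57 uM ketoconazole as 100% inhibition.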

Assay [2] in a line: Cell Viability - LYMP2-001 (AID 921).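 Note: series mostly up to about 92 µM; 0% = DMSO only and full inhibition = tetraoctylammonium bromide control wells; nearly all actives have a fitted effect of over 70% in size.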 A digest of the protocol: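 Steps: seed 2500 lymphoblastoid cells/well; 5 hr, 37 C; add compound; 24 hr, 37 C; CellTiter-Glo reagent, 30 min room temperature; read luminescence. Concentration-response modeled by Hill equation for AC50.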
Assay [3] in a line: MultiTox-Fluor Cytotoxicity Assay - LYMP1-001 - Live Cells (AID 947).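 Note: 0% = DMSO only and full inhibition = tetraoctylammonium bromide control.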
A short description of assay [4]: Cell Viability - LYMP2-010 (AID 981).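 Note: cells exposed to compound for 24 hours at 37 °C; % is set by controls: 0 for no effect and ±100 for the full control effect; nearly all actives have a fitted effect of over 55% in size.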 The gist of the method:
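qHTS cytotoxicity, 1536-well: 2500 cells/well, 5 hr settle, 24 hr compound at 37 C, CellTiter-Glo 30 min RT, luminescence read. Decrease in ATP = toxicity; AC50 via standard Hill equation. Positive control tetraoctylammonium bromide.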

Assay [5] can be described thus: Cell Viability - LYMP2-012 (AID 982).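 Note: cellular ATP by luciferase luminescence where a drop means cytotoxicity; cells exposed to compound for one day before reading; 0% = DMSO only and full loss = 92 µM tetraoctylammonium bromide; nearly all actives have a fitted effect of over 55% in size.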
Assay [6] in a line: Cell Viability - LYMP2-016 (AID 984).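 Note: cells exposed to compound for 24 hours at 37 °C; % is set by controls: 0 for no effect and ±100 for the full control effect; nearly all actives have a fitted effect of over 55% in size.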 The gist of the method: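 Cells were seeded at 2500 per well and rested 5 hr before a 24 hr compound exposure at 37 C. Viability was then gauged as cellular ATP by luciferase luminescence, with AC50 values fitted to the Hill equation.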
The nature of assay [7]: Cell Viability - LYMP2-024 (AID 988).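 Note: plate controls were DMSO only for no effect and 92 µM tetraoctylammonium bromide for full effect; nearly all actives have a fitted effect of over 60% in size.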 The gist of the method: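 ATP-based luminescence (CellTiter-Glo, 30 min RT) after 24 h compound exposure at 37 C of 2500 lymphoblastoid cells/well; decrease in ATP taken as cytotoxicity. qHTS concentration-response fitted to standard Hill equation for AC50.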
Assay [8] has as its target Glucocorticoid receptor (Homo sapiens) (UniProt P04150). The experiment in a line: qHTS assay for small molecule agonists of glucocorticoid receptor signaling (AID 588532; active = well fitted curve in the direction sought with a large enough effect in the signal ratio, with a control signal flat; the % refers to the signal ratio;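 note: 100% = dexamethasone at 0.1 µM and 0% = DMSO only wells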). To be noted: HeLa MMTV-bla, beta-lactamase ratio, agonist, 18 h; active compounds read high; percent of dexamethasone control, DMSO zero. A digest of the protocol: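 MMTV-bla HeLa beta-lactamase reporter cells in 1% charcoal/dextran FBS medium, compounds up to 92 uM for 18 h at 37 C, CCF4 readout; normalized to 0.1 uM dexamethasone (100%), EC50 and efficacy from Hill fits.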
(In qHTS, concentration-response curves come from the screen itself.)

The target is the same in assay [9]. As to the kind of experiment: qHTS assay for small molecule antagonists of glucocorticoid receptor signaling (AID 588533; active = well fitted inhibition curve with a large enough effect in the signal ratio, with a control signal flat, not every such curve was filed as active; the % refers to the signal ratio;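 note: cells stimulated with 2 nM dexamethasone as agonist; % is set by controls: 0 for no effect and ±100 for the full control effect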). The gist of the method: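 Antagonist-mode qHTS: compound titrations added to GRE-bla HeLa cells, then dexamethasone 2 nM final; 18 h, 37 C. CCF4 FRET fluorescence normalized to dexamethasone and DMSO; IC50 from Hill fit.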
The target in assay [10] is Peroxisome proliferator-activated receptor gamma (Homo sapiens) (UniProt P37231). As to the kind of experiment: qHTS assay for small molecule agonists of peroxisome proliferator-activated receptor gamma signaling (AID 588536; active = well fitted curve in the direction sought with a large enough effect in the signal ratio, with a control signal flat, not every such curve was filed as active; the % refers to the signal ratio;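 note: 0% = DMSO basal wells and 100% = rosiglitazone at 2 µM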). A digest of the protocol:
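Using GeneBLAzer HEK293 cells, response was quantified by CCF4 fluorescence and normalized between basal DMSO (0%) and rosiglitazone 2 uM (100%); curves yielded half-maximal stimulation concentration and efficacy.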

Assay [11] deals with Thyroid hormone receptor beta (Homo sapiens) (UniProt P10828). As to the kind of experiment: qHTS assay for small molecule antagonists of thyroid hormone receptor beta signaling (AID 588547; active = well fitted inhibition curve with a large enough effect in the signal ratio, with a control signal flat, not every such curve was filed as active; the % refers to the signal ratio;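 note: cells stimulated with 0.4 nM T3 agonist during compound exposure; series mostly up to about 77 µM; % is set by controls: 0 for no effect and ±100 for the full control effect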). Conditions: TR-UAS-bla HEK293, beta-lactamase ratio, antagonist mode, 18 h. A digest of the protocol:
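TR-UAS-bla GripTite HEK293 cells in 2% charcoal/dextran FBS medium; compounds 0.59 nM to 92 uM with T3 at 0.4nM final, 18 h at 37 C. Beta-lactamase read by CCF4 fluorescence (460/530 nm); Hill fits gave IC50 and efficacy.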

Assay [12] can be described thus: qHTS assay for small molecule activators of the p53 signaling pathway (AID 651743; active = well fitted activation curve with a large enough effect in the signal ratio, not every such curve was filed as active; the % refers to the signal ratio; note: series mostly up to about 92 µM; % of control where 0% means no effect). To be noted: HCT-116 p53RE-bla, beta-lactamase FRET ratio, 16 h; activation: active compounds read high. A digest of the protocol: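 Reporter: beta-lactamase driven by p53 response elements, stably integrated in HCT-116 cells. Cells seeded at 4,000/well, 5 h preincubation, compound (DMSO) 16 h at 37 C; B/G FRET substrate 2 h RT; fluorescence intensity read.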

The nature of assay [13]: qHTS assay for environmental chemicals that activate the Aryl hydrocarbon Receptor (AhR) signaling pathway (AID 651777). Note: % of control where 0% means no effect; nearly all actives have a fitted effect of over 15% in size. To be noted: 1A2-DRE human hepatoma cells, luciferase, 24 h; activation: active compounds read high. A digest of the protocol:
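Following a 24 hr incubation with test chemicals at 37 C and 5% CO2, 1A2-DRE human hepatoma cells received One-Glo reagent; after 30 min at room temperature, luciferase output reflected CYP1A2 induction via AhR.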

The target in assay [14] is Nuclear receptor ROR-gamma (Homo sapiens) (UniProt P51449). The experiment in a line: qHTS assay for small molecule antagonists of the retinoid-related orphan receptor gamma (ROR-gamma) signaling pathway (AID 651802).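 Note: CHO cells with doxycycline-induced ROR-gamma expression; luciferase reporter luminescence driven by ROR response element; series mostly up to about 92 µM; % is set by controls: 0 for no effect and ±100 for the full control effect; nearly all actives have a fitted effect of over 60% in size.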 A digest of the protocol: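 Luciferase read-out: ONE-Glo luminescence after 30 min at room temperature, following 16hr doxycycline induction at 37C, 5% CO2 of CHO cells with TET-inducible ROR and RORE-LUC reporter; decreased luminescence = reduced reporter activity.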

A short description of assay [15]: qHTS assay for small molecule antagonists of the retinoid-related orphan receptor gamma (ROR-gamma) signaling pathway - cell viability counter screen (AID 720652; active = well fitted curve in the direction sought with a large enough effect in the repeat runs; an effect the other way counts as inactive or inconclusive;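 note: CHO reporter cells with doxycycline-induced ROR-gamma expression; series mostly up to about 92 µM; compound exposure lasted 16 hr before ATP read; % is set by controls: 0 for no effect and ±100 for the full control effect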). A digest of the protocol:
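CHO RORE-LUC/TET-ROR line, 1,000 cells/well, 37 C 5% CO2 5 hr; cpd or DMSO + doxycycline induction, 16 hr. CellTiter-Glo, 30 min RT, luminescence = ATP content.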

Assay [16] deals with Estrogen receptor (Homo sapiens) (UniProt P03372). As to the kind of experiment: qHTS assay for small molecule antagonists of estrogen receptor alpha signaling (AID 588513; active = well fitted curve in the direction sought with a large enough effect in the signal ratio, with a control signal flat, not every such curve was filed as active; the % refers to the signal ratio; note: % is set by controls: 0 for no effect and ±100 for the full control effect). The gist of the method:
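Fluorescence from CCF4 substrate after 2 h at room temperature gave reporter activity; cells had been exposed to compound and 0.5nM 17-beta-estradiol for 18 h at 37 C. Hill-equation fitting yielded IC50 and maximal response.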

The target is the same in assay [17]. The experiment in a line: qHTS assay for small molecule agonists of estrogen receptor alpha signaling (AID 588514; calls by dose curve; note: nearly all actives have a fitted effect of over 70% in size; note: potency is the fitted concentration of half-maximal effect;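 for activation: 0% = vehicle only and 100% = reference agonist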). The gist of the method:
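Read-out: CCF4 fluorescence from a beta-lactamase reporter in ER-alpha-UAS-bla HEK 293 cells after 18 hrs of compound exposure at 37 C. Normalized to 20 nM 17-beta-estradiol (100%) and DMSO (0%).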

Assay [18] concerns the target Retinoic acid receptor RXR-alpha (Homo sapiens) (UniProt P19793). The experiment in a line: qHTS assay for small molecule agonists of retinoid X receptor alpha signaling (AID 588544; calls by dose curve;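 note: 0% = DMSO basal wells and 100% = reference agonist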).
Assay [19] deals with Tumor necrosis factor (Homo sapiens) (UniProt P01375). The experiment in a line: qHTS assay to identify small molecules that stimulate Tumor Necrosis Factor-alpha (TNF-alpha) secretion (AID 651757; active = well fitted curve in the direction sought with a large enough effect in the signal ratio; the % refers to the signal ratio; note: 0% is about no effect). The gist of the method:
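THP-1 cells, 3000/well; compound 17 hrs, 37 C; add cryptate/XL665 anti-TNF-alpha antibody pair; 3 hr RT; TR-FRET (HTRF) read of secreted TNF-alpha. Quantitative HTS format.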

Assay [20] deals with Nuclear receptor subfamily 1 group I member 2 (Rattus norvegicus) (UniProt Q9R1A7). The experiment in a line: qHTS assay for small molecule activators of the rat pregnane X receptor (rPXR) signaling pathway (AID 651751; call rule not given here; note: 0% is about no effect). To be noted: rPXR reporter cells, luciferase (One-Glo), 24 h.

“And” between values parts separate entries of the source, which are not always exact repeats. Equal entries are not always repeated. Values without a mark were called inactive. Results filed as inconclusive are left out. The source made the active and inactive calls. Unless noted, calls come from the whole dose curve; as a rule, active = well fitted curve in the direction sought with a large enough effect; inconclusive = small, poorly fitted or top-dose-only effect, or another doubt; inactive = no such curve, though single readings can be large; an effect the other way counts as inactive or inconclusive.

Tumor necrosis factor (Homo sapiens), sequence (P01375 whole entry, looked up): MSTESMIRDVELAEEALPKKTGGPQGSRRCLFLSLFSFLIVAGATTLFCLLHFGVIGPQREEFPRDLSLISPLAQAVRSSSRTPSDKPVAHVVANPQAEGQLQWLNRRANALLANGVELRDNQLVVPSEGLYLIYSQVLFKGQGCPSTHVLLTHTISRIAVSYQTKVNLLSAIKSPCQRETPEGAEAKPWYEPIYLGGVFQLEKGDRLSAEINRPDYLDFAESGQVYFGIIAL
Glucocorticoid receptor (Homo sapiens), sequence (P04150 whole entry, looked up): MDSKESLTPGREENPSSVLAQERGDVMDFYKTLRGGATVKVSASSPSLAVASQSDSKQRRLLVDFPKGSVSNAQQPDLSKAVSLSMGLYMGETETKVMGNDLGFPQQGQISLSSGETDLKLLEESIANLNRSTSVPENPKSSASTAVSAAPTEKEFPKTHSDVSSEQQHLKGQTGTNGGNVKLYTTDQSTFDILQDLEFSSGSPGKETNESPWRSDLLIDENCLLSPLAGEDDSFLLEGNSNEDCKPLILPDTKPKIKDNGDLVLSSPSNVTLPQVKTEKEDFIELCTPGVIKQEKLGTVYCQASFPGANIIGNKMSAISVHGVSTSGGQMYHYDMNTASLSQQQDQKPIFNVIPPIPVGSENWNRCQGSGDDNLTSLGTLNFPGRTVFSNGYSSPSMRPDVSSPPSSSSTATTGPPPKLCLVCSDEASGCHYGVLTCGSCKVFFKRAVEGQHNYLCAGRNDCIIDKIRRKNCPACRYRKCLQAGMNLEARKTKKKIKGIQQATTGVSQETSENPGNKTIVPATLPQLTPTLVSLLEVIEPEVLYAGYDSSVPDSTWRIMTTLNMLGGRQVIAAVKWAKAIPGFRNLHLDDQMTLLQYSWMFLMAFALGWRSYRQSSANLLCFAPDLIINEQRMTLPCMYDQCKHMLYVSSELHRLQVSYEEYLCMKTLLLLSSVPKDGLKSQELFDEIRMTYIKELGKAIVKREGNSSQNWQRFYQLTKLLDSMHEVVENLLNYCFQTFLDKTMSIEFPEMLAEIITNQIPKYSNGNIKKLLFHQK
Retinoic acid receptor RXR-alpha (Homo sapiens), sequence (P19793 whole entry, looked up): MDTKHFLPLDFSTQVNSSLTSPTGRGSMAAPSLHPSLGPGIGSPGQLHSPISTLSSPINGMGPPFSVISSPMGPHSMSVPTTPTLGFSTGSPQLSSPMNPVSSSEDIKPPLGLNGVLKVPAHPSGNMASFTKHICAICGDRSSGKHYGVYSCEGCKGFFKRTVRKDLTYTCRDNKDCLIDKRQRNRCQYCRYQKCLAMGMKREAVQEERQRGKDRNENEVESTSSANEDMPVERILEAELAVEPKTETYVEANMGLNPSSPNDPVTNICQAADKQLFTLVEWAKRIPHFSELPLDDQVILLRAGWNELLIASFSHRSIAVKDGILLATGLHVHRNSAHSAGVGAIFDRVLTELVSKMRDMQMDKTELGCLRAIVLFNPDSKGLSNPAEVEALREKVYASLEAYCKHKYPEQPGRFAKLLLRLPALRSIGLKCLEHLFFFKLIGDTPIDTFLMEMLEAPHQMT
Cytochrome P450 3A4 (Homo sapiens), sequence (P08684 whole entry, looked up): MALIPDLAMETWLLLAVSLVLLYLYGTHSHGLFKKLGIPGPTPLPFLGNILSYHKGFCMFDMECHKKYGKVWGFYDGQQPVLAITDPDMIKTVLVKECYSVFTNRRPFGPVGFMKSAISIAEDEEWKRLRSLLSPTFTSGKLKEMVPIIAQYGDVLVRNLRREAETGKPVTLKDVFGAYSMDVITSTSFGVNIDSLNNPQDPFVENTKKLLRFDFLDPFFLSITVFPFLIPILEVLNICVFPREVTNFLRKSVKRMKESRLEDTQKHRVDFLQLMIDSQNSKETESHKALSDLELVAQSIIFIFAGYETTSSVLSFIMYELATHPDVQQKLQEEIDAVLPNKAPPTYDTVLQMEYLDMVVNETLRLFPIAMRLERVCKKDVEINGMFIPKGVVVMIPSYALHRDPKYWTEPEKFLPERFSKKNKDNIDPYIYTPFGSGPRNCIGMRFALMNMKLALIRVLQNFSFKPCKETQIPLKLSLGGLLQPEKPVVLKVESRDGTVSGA
Thyroid hormone receptor beta (Homo sapiens), sequence (P10828 whole entry, looked up): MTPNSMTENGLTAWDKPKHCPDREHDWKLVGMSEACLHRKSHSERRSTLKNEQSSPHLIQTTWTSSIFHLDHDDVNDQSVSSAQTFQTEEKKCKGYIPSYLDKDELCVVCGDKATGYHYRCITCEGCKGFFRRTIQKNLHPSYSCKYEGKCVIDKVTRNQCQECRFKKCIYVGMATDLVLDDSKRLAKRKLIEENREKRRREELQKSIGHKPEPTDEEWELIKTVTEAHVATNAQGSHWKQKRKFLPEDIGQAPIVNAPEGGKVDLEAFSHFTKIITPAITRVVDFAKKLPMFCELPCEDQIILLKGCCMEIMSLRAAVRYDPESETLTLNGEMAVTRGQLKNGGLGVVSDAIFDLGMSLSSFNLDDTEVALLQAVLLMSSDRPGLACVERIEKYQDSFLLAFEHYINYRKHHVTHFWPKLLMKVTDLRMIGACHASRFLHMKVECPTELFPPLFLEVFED
Nuclear receptor ROR-gamma (Homo sapiens), sequence (P51449 whole entry, looked up): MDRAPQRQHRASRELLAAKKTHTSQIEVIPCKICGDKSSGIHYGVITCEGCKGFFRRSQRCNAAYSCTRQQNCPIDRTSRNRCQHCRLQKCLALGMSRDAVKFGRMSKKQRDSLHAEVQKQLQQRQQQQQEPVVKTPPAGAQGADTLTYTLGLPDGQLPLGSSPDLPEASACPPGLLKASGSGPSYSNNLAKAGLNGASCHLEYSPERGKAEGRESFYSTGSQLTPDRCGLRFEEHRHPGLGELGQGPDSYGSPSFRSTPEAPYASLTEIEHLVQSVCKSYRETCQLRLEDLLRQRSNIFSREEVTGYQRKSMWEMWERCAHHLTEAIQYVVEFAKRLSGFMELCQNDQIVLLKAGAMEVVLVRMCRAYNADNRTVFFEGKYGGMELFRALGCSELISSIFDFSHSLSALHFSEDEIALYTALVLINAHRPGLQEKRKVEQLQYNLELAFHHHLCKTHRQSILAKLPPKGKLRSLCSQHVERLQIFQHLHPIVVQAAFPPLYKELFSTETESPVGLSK
Nuclear receptor subfamily 1 group I member 2 (Rattus norvegicus), sequence (Q9R1A7 whole entry, looked up): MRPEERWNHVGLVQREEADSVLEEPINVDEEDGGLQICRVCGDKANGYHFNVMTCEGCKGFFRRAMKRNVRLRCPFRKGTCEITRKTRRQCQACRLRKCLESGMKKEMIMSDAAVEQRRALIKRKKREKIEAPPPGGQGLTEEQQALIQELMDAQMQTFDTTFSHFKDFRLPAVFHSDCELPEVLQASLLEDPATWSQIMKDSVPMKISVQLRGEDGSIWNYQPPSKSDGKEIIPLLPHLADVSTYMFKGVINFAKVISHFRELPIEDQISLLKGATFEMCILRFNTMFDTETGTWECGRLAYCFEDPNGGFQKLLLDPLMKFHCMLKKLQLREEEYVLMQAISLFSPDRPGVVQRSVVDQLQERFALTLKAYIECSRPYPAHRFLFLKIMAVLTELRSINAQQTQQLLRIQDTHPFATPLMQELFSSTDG
Peroxisome proliferator-activated receptor gamma (Homo sapiens), sequence (P37231 whole entry, looked up): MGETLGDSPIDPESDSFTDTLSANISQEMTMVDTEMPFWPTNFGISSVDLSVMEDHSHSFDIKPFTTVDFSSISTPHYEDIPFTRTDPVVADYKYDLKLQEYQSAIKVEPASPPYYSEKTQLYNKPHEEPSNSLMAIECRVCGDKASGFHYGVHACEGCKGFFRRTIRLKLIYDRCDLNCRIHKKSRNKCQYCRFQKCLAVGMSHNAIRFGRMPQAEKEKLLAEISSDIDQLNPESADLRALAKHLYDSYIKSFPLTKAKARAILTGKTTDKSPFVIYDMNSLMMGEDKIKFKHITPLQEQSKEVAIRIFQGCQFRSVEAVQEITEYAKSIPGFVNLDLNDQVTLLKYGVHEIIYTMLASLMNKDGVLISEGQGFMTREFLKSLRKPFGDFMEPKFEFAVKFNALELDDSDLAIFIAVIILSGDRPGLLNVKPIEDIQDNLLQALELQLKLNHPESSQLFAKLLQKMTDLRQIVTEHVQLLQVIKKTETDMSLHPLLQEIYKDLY
Estrogen receptor (Homo sapiens), sequence (P03372 whole entry, looked up): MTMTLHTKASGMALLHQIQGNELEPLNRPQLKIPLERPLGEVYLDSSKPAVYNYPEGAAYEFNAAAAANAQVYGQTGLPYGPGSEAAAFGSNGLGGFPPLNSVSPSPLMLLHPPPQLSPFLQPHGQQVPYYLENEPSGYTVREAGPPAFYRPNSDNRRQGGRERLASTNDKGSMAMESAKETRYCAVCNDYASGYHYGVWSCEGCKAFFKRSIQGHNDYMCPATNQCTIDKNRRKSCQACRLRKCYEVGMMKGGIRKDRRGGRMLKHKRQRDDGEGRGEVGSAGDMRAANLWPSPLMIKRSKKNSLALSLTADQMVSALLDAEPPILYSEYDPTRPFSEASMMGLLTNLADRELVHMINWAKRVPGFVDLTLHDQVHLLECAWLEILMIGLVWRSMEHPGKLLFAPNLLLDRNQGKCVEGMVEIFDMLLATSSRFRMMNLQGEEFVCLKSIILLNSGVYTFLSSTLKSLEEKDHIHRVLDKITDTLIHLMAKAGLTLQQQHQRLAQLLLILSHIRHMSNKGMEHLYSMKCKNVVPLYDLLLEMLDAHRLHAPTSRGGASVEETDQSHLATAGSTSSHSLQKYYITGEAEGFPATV

Turning to `COc1cc(OC)c(/C=C2/C(=O)Nc3ccccc32)c(OC)c1`, the Potency in assay [1] was 2510 nM (active).
As to `COC1=CC(=O)O[C@@H](/C=C/c2ccc3c(c2)OCO3)C1`, in assay [1], the Potency is 2510 nM (active). The Potency result in assay [2], in [3], in assay [4], in assay [5], in [6] and in [7] was “inactive” throughout. In addition, the Potency result in assay [9], in [14] and in [15] was “inactive” throughout. Moreover, the activation was -3.44% in assay [8], -5.07% in [12] and 3.16% in assay [13]. Besides, the call in [10] was inactive. For the same compound, the activity change % (negative = inhibition) in assay [11] is 4.69%.
`CC(C)(c1ccccc1)c1ccc(O)cc1`: the Potency entry in assay [2], in [3], in [4], in [5], in assay [6] and in assay [7] was “inactive” each time. In addition, the Potency result in [16], in assay [9], in [18], in assay [14] and in [15] was “inactive” each time. In addition, in assay [17], the Potency is 1.78 µM (active) and 3.16 µM (active). Further, the activation is 2.95% and 9.77% in [8]; -4.52% and -0.799% in [12]; 0.0169% and 0.603% in assay [13]. Moreover, the compound was classed as inactive in [10] and in assay [19]. For the same compound, the activity change % (negative = inhibition) in assay [11] was -5.71% and 17.9%. In assay [20], the max response was 0.482% and 0.567%.
`CCCCOCCOP(=O)(OCCOCCCC)OCCOCCCC`: the Potency result in assay [2], in [3], in assay [4], in assay [5], in assay [6] and in assay [7] was “inactive” throughout. Further, the Potency entry in [16], in [17], in assay [9], in assay [18] and in assay [15] was “inactive” in each case. Moreover, the activation in [8] was 0.713% and -16.4%; in assay [12], -1.25% and 0.739%. Moreover, the call in [10] was inactive. The activity change % (negative = inhibition) in [11] is -2.2% and -9.56%.
Turning to `N#CCCCl`, the Potency result in assay [1], in assay [2], in assay [3], in assay [4], in [5] and in assay [6] was “inactive” each time. The Potency entry in assay [7], in assay [9], in [18], in assay [14] and in assay [15] was “inactive” each time. For the same compound, the activation in assay [8] is -5% and -0.386%; in assay [12], -0.742% and -1.01%. In [11], the activity change % (negative = inhibition) is -2.7% and 7.92%. Moreover, the compound was called inactive in assay [19]. For the same compound, the max response in assay [20] was -4.29% and -2.84%.
`Nc1ccc(Br)cc1`: the Potency entry in assay [1], in assay [2], in assay [3], in assay [4], in assay [5] and in assay [6] was “inactive” each time. Also, the Potency entry in assay [7], in assay [16], in assay [17], in [9], in [18] and in assay [14] was “inactive” in each case. The Potency entry in assay [15] is “inactive”. The activation was -2.07% in assay [8], -1.91% in [12] and 0.717% in [13]. Moreover, the activity change % (negative = inhibition) in assay [11] is -8.18%. For the same compound, in assay [19], the outcome was inactive. In addition, the max response in assay [20] is -3.71%.
Take `CCOP(=S)(OCC)SCSC(C)(C)C`: the Potency entry in [1], in assay [2], in assay [3], in assay [4], in [5] and in assay [6] was “inactive” each time. The Potency result in assay [7], in [16], in assay [17], in assay [18] and in assay [15] was “inactive” in each case. In addition, the result in [10] and in assay [19] was inactive. Further, in assay [11], the activity change % (negative = inhibition) is -5% and -15.6%. Also, the activation in assay [12] was 3.78% and -1.22%; in assay [13], 0.254% and 2.38%. The max response in assay [20] is 3.05% and 5.9%.
